Laboratory results: PubChem BioAssay (NCI)
Compounds without any hit were thinned out: in the full panel of roughly 83,000, 20% have a hit.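 Results are percent growth after 48 hours of single-concentration exposure. 100 means growth as in untreated cells, lower positive values show inhibition; negative values down to -100 show cell death.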 A number with no mark means an inactive call. The source made the active and inactive calls. How the source made its calls: active means growth percent below 10; inactive means the rest.

Tests used:
Test in all cases: NCI-60 one-dose screen, 48 h (100 = growth as untreated, 0 = no growth, -100 = all killed)
Conditions in all cases: 10 µM unless noted
NCI-H23 lung = test system: NCI-H23 lung
NCI-H226 lung = test system: NCI-H226 lung
NCI-H322M lung = test system: NCI-H322M lung
HOP-62 NSCLC = test system: HOP-62 NSCLC
NCI-H460 lung = test system: NCI-H460 lung
HOP-92 NSCLC = test system: HOP-92 NSCLC
NCI-H522 lung = test system: NCI-H522 lung
A549/ATCC NSCLC = test system: A549/ATCC NSCLC
786-0 renal = test system: 786-0 renal
COLO 205 colon = test system: COLO 205 colon
DU-145 prostate = test system: DU-145 prostate
MALME-3M melanoma = test system: MALME-3M melanoma
MDA-MB-231 breast = test system: MDA-MB-231 breast
RXF 393 renal = test system: RXF 393 renal
SF-268 CNS = test system: SF-268 CNS
SF-295 CNS = test system: SF-295 CNS
SF-539 CNS = test system: SF-539 CNS
UACC-257 melanoma = test system: UACC-257 melanoma
M14 melanoma = test system: M14 melanoma

Question: `NC(=O)CSSCC(N)=O` was tested. Which growth (NCI-H23 lung) did it give?
Answer: 99.2%

Question: What about the growth (NCI-H226 lung) of the same compound?
Answer: 108%

Question: And the growth (NCI-H322M lung)?
Answer: 96.9%

Question: And the growth (HOP-62 NSCLC)?
Answer: 103%

Question: What about the growth (NCI-H460 lung) of the same compound?
Answer: 111%

Question: And the growth (HOP-92 NSCLC)?
Answer: 83.8%

Question: And the growth (NCI-H522 lung)?
Answer: 92.1%

Question: And the growth (A549/ATCC NSCLC)?
Answer: 93.1%

Question: And the growth (786-0 renal)?
Answer: 95.3%

Question: What about the growth (COLO 205 colon) of the same compound?
Answer: 108%

Question: What about the growth (DU-145 prostate) of the same compound?
Answer: 104%

Question: And the growth (MALME-3M melanoma)?
Answer: 93.3%

Question: And the growth (MDA-MB-231 breast)?
Answer: 109%

Question: What about the growth (RXF 393 renal) of the same compound?
Answer: 117%

Question: And the growth (SF-268 CNS)?
Answer: 97.9%

Question: What about the growth (SF-295 CNS) of the same compound?
Answer: 97.1%

Question: What about the growth (SF-539 CNS) of the same compound?
Answer: 102%

Question: And the growth (UACC-257 melanoma)?
Answer: 95.8%

Question: And the growth (M14 melanoma)?
Answer: 93.2%

Question: Which results are given for `COc1ccc(C(=O)CC#N)cc1`?
Answer: growth (NCI-H23 lung): 107%; growth (NCI-H226 lung): 98%; growth (NCI-H322M lung): 120%; growth (HOP-62 NSCLC): 122%; growth (NCI-H460 lung): 108%; growth (HOP-92 NSCLC): 119%; growth (NCI-H522 lung): 113%; growth (A549/ATCC NSCLC): 104%; growth (786-0 renal): 107%; growth (COLO 205 colon): 117%; growth (DU-145 prostate): 107%; growth (MALME-3M melanoma): 123%; growth (MDA-MB-231 breast): 96.8%; growth (RXF 393 renal): 106%; growth (SF-268 CNS): 107%; growth (SF-295 CNS): 131%; growth (SF-539 CNS): 121%; growth (UACC-257 melanoma): 102%; growth (M14 melanoma): 110%

Question: What does the source list for `c1ccc(Cn2cnc3ccc(-c4nc(-c5ccc6c(c5)ncn6C5CCCCC5)cn5ccnc45)cc32)cc1`?
Answer: growth (NCI-H23 lung): -22.8% (active); growth (NCI-H226 lung): -63.1% (active); growth (NCI-H322M lung): 16%; growth (HOP-62 NSCLC): -9.39% (active); growth (NCI-H460 lung): -20.3% (active); growth (HOP-92 NSCLC): -83.6% (active); growth (NCI-H522 lung): -35.2% (active); growth (A549/ATCC NSCLC): -5.05% (active); growth (786-0 renal): -19.4% (active); growth (COLO 205 colon): -29.9% (active); growth (DU-145 prostate): -28.2% (active); growth (MALME-3M melanoma): -15.4% (active); growth (MDA-MB-231 breast): -70.1% (active); growth (RXF 393 renal): -76.9% (active); growth (SF-268 CNS): -0.106% (active); growth (SF-295 CNS): -81.4% (active); growth (SF-539 CNS): -77.6% (active); growth (UACC-257 melanoma): -32.7% (active); growth (M14 melanoma): -4.44% (active)

Question: Which growth (NCI-H23 lung) does the source give for `CCCCCCCC(=O)OCC/C=C/C1OC1C1OC(=O)/C=C\C=C\C(=O)N(C(C)=O)C(=O)/C=C(/C)CCC2OC2C1OC(=O)NC(C)=O` (configuration not stated) here?
Answer: 84.6%

Question: And the growth (NCI-H226 lung)?
Answer: 81.1%

Question: What about the growth (NCI-H322M lung) of the same compound?
Answer: 111%

Question: What about the growth (HOP-62 NSCLC) of the same compound?
Answer: 79.8%

Question: What about the growth (NCI-H460 lung) of the same compound?
Answer: 82.4%

Question: What about the growth (HOP-92 NSCLC) of the same compound?
Answer: 53.3%

Question: What about the growth (NCI-H522 lung) of the same compound?
Answer: 57.1%

Question: What about the growth (A549/ATCC NSCLC) of the same compound?
Answer: 95.1%

Question: And the growth (786-0 renal)?
Answer: 21.3%

Question: And the growth (COLO 205 colon)?
Answer: 62.3%

Question: What about the growth (DU-145 prostate) of the same compound?
Answer: 84.3%

Question: What about the growth (MALME-3M melanoma) of the same compound?
Answer: 123%

Question: What about the growth (MDA-MB-231 breast) of the same compound?
Answer: 73.9%

Question: And the growth (RXF 393 renal)?
Answer: 78.7%

Question: What about the growth (SF-268 CNS) of the same compound?
Answer: 93.4%

Question: What about the growth (SF-295 CNS) of the same compound?
Answer: 90.9%

Question: What about the growth (SF-539 CNS) of the same compound?
Answer: 25.9%

Question: And the growth (UACC-257 melanoma)?
Answer: 84.2%

Question: And the growth (M14 melanoma)?
Answer: 81.7%

Question: How did the growth (NCI-H23 lung) turn out when `N#Cc1c(-c2cccc([N+](=O)[O-])c2)nc(SCC(=O)c2ccc(Cl)cc2)[nH]c1=O` was run?
Answer: 98.5%

Question: And the growth (NCI-H226 lung)?
Answer: 97.6%

Question: What about the growth (NCI-H322M lung) of the same compound?
Answer: 96.8%

Question: And the growth (HOP-62 NSCLC)?
Answer: 87.4%

Question: What about the growth (NCI-H460 lung) of the same compound?
Answer: 108%

Question: And the growth (HOP-92 NSCLC)?
Answer: 94.3%

Question: And the growth (NCI-H522 lung)?
Answer: 88.8%

Question: And the growth (A549/ATCC NSCLC)?
Answer: 101%

Question: What about the growth (786-0 renal) of the same compound?
Answer: 96.7%

Question: What about the growth (COLO 205 colon) of the same compound?
Answer: 103%

Question: And the growth (DU-145 prostate)?
Answer: 105%

Question: And the growth (MALME-3M melanoma)?
Answer: 99.9%

Question: What about the growth (MDA-MB-231 breast) of the same compound?
Answer: 99.3%

Question: What about the growth (RXF 393 renal) of the same compound?
Answer: 102%

Question: What about the growth (SF-268 CNS) of the same compound?
Answer: 97.7%

Question: And the growth (SF-295 CNS)?
Answer: 104%

Question: And the growth (SF-539 CNS)?
Answer: 100%

Question: What about the growth (UACC-257 melanoma) of the same compound?
Answer: 105%

Question: What about the growth (M14 melanoma) of the same compound?
Answer: 100%

Question: What does the source list for `N#CC1=C(N)Oc2c(ccc3ccccc23)C1c1ccccc1Cl` (configuration not stated)?
Answer: growth (NCI-H23 lung): 30.9%; growth (NCI-H226 lung): 69.3%; growth (NCI-H322M lung): 54.7%; growth (HOP-62 NSCLC): 49.9%; growth (NCI-H460 lung): 5.27% (active); growth (HOP-92 NSCLC): 80.6%; growth (NCI-H522 lung): -7.02% (active); growth (A549/ATCC NSCLC): 22.4%; growth (786-0 renal): 27.7%; growth (COLO 205 colon): -1.64% (active); growth (DU-145 prostate): 17.1%; growth (MALME-3M melanoma): 52%; growth (MDA-MB-231 breast): 9.2% (active); growth (RXF 393 renal): 17.9%; growth (SF-268 CNS): 51%; growth (SF-295 CNS): 8.26% (active); growth (SF-539 CNS): -13.5% (active); growth (UACC-257 melanoma): 60.1%; growth (M14 melanoma): 12.5%

Question: Which results are given for `O=C1c2ccccc2CCC12OC2c1cn(-c2ccccc2)nc1-c1ccc(Cl)cc1` (configuration not stated)?
Answer: growth (NCI-H23 lung): 103%; growth (NCI-H226 lung): 75.1%; growth (NCI-H322M lung): 99.6%; growth (HOP-62 NSCLC): 108%; growth (NCI-H460 lung): 58.9%; growth (HOP-92 NSCLC): 40.5%; growth (NCI-H522 lung): 87.1%; growth (A549/ATCC NSCLC): 92.7%; growth (786-0 renal): 115%; growth (COLO 205 colon): 93.9%; growth (DU-145 prostate): 111%; growth (MALME-3M melanoma): 105%; growth (MDA-MB-231 breast): 91.9%; growth (RXF 393 renal): 93.1%; growth (SF-268 CNS): 93.1%; growth (SF-295 CNS): 71.9%; growth (SF-539 CNS): 93.4%; growth (UACC-257 melanoma): 96.1%; growth (M14 melanoma): 97.7%

Question: `CCNc1nc2ccc(Nc3ccnc4cc(Cl)ccc34)cc2[nH]1` was tested. Which growth (NCI-H23 lung) did it give?
Answer: 89.6%

Question: And the growth (NCI-H226 lung)?
Answer: 94.8%

Question: And the growth (NCI-H322M lung)?
Answer: 97.5%

Question: What about the growth (HOP-62 NSCLC) of the same compound?
Answer: 94.7%

Question: And the growth (NCI-H460 lung)?
Answer: 85.9%

Question: What about the growth (HOP-92 NSCLC) of the same compound?
Answer: 61%

Question: What about the growth (NCI-H522 lung) of the same compound?
Answer: 98.3%

Question: What about the growth (A549/ATCC NSCLC) of the same compound?
Answer: 90.8%

Question: And the growth (786-0 renal)?
Answer: 72.2%

Question: What about the growth (COLO 205 colon) of the same compound?
Answer: 61.2%

Question: What about the growth (DU-145 prostate) of the same compound?
Answer: 97%

Question: And the growth (MALME-3M melanoma)?
Answer: 119%

Question: And the growth (MDA-MB-231 breast)?
Answer: 84.7%

Question: What about the growth (RXF 393 renal) of the same compound?
Answer: 68.5%

Question: And the growth (SF-268 CNS)?
Answer: 88.4%

Question: What about the growth (SF-295 CNS) of the same compound?
Answer: 87.3%

Question: And the growth (SF-539 CNS)?
Answer: 85.6%

Question: And the growth (UACC-257 melanoma)?
Answer: 97.9%

Question: What about the growth (M14 melanoma) of the same compound?
Answer: 91.9%
